From PubChem BioAssay (NCI)
Compounds without any hit were thinned out: in the full panel of roughly 79,000, 15% have a hit. No stated cut-off is given here; in the data, active means growth inhibition above about 70%; inactive means the rest.

Assays:
[1] = NCI Yeast Anticancer Drug Screen. Data for the rad50 strain (AID 155);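 further: 0% = growth of vehicle-only cultures of the same strain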; settings: S. cerevisiae rad50 strain growth inhibition; at 50.0 µM; active compounds read high
Method in brief: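 Genetically altered yeast (DNA repair pathway); compound treatment; growth inhibition vs vehicle ctrl.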

[2] = NCI Yeast Anticancer Drug Screen. Data for the mec2-1 strain (AID 157); settings: S. cerevisiae mec2-1 strain, at 50.0 µM, active compounds read high
Method in brief: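 Strain: mec2-1 (DNA repair/cell cycle alteration). Compound exposure, then growth measured; inhibition expressed relative to vehicle.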

[3] = NCI Yeast Anticancer Drug Screen. Data for the sgs1 mgt1 strain (AID 161);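 further: 0% = growth of cultures given vehicle only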; settings: S. cerevisiae sgs1 mgt1 strain, at 50.0 µM, active compounds read high
Method in brief: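 Read-out: growth inhibition vs vehicle controls. Cells: mutant yeast strain deficient in DNA damage repair.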

[4] = NCI Yeast Anticancer Drug Screen. Data for the cln2 rad14 strain (AID 165);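 further: 0% = growth equal to vehicle treated cultures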; settings: S. cerevisiae cln2 rad14 strain, at 50.0 µM, active compounds read high
Method in brief: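 Compounds are applied to the cln2 rad14 yeast strain, and growth is then compared with that of vehicle-treated cultures to give inhibition.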

[5] = NCI Yeast Anticancer Drug Screen. Data for the bub3 strain (AID 167); settings: S. cerevisiae bub3 mutant strain, at 50.0 µM, active compounds read high
Method in brief: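 Yeast carrying a defined mutation is treated with each compound, and growth is compared with that of vehicle-exposed cells to give inhibition.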

[6] = NCI Yeast Anticancer Drug Screen. Data for the mlh1 rad18 strain (AID 175); settings: S. cerevisiae mlh1 rad18 strain growth inhibition; at 50.0 µM; active compounds read high
Method in brief: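 Read-out is yeast growth inhibition, calculated against vehicle-only controls. The compound was applied to a strain engineered with DNA damage repair alterations.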

Measured: growth inhibition

O[C@@H]1C=C(c2ccccc2)[C@H](c2ccccc2)C1
inactive: [1] -3% | [2] 9.6% | [3] 9.65% | [4] -7.9% | [5] -19.8% | [6] -1.15%

O=c1[nH][nH]c(=O)n2c1cc1oc(-c3ccccc3)cc12
inactive: [1] 0.05% | [2] 2.45% | [3] 17.8% | [4] -16.1% | [5] 23% | [6] 22.7%

CCOC(CSc1cc(C)c2ccccc2n1)OCC
inactive: [1] 14.1% | [2] -0.05% | [3] -11.2% | [4] 3.35% | [5] 0.2% | [6] -15.2%

CCCCCC(=O)C#Cc1ccccc1
inactive: [1] 24.1% | [2] 11.1% | [3] 11.7% | [4] -7.25% | [5] -4.9% | [6] 20.4%

O=P(O)(Cc1ccccc1)OCC1(O)OCC(O)C(O)C1O (stereo unspecified)
inactive: [1] -16.1% | [2] -6.35% | [3] -28.6% | [4] 12.7% | [5] -19.8% | [6] -23.2%

Cc1[nH]nc(C(=O)O)c1[N+](=O)[O-]
inactive: [1] 35.6% | [2] 11.3% | [3] 20.2% | [4] -25.7% | [5] -3.2% | [6] 8.2%

Cc1ccc2cccc(N)c2n1
inactive: [1] 21.4% | [2] -0.15% | [3] -8% | [4] -33.5% | [5] 18% | [6] 7.2%

COc1ccc(NC(=O)C(=O)C2NC(=S)NC2=O)c(OC)c1 (stereo unspecified)
inactive: [1] 34.4% | [2] 16.5% | [3] 11.6% | [4] 15.3% | [5] 3% | [6] 3.2%

CC(C)(C)NC(=O)NCc1ccc(Cl)cc1
inactive: [1] -0.5% | [2] -16.1% | [3] -12.1% | [4] -29.6% | [5] 1% | [6] -9.8%

O=C(/C=C/c1ccc(O)c(O)c1)OC1C[C@@](O)(C(=O)O)C[C@@H](O)[C@H]1OC(=O)/C=C/c1ccc(O)c(O)c1 (stereo partly specified)
inactive: [1] 17.8% | [2] -14.1% | [3] 21.1% | [4] -2.95% | [5] -6% | [6] 25.9%

[O-][N+](=Nc1ccccc1Cl)c1ccccc1Cl
inactive: [1] 44% | [2] 16% | [3] 62.7% | [4] 4.15% | [5] 28.2% | [6] 31.2%

CCSC(SCC)C(SCC)C(OC(=O)c1ccccc1)C(OC(=O)c1ccccc1)C(COC(=O)c1ccccc1)OC(=O)c1ccccc1 (stereo unspecified)
inactive: [1] 9.3% | [2] -2.35% | [3] -14.4% | [4] -5.3% | [5] 4.25% | [6] 33.3%

COc1cc2nncc(SCc3ccc(Cl)cc3Cl)c2cc1OC
inactive: [1] 16.9% | [2] 2.9% | [3] -1.65% | [4] 23.8% | [5] 1.2% | [6] 8.25%

NCc1c(Cl)c(Cl)c(Cl)c(CN)c1Cl
inactive: [1] 21.3% | [2] -14.2% | [3] 14.1% | [4] 11.9% | [5] 17.8% | [6] 19.5%

CNCc1cccs1
inactive: [1] -26.8% | [2] -9.7% | [3] -27.8% | [4] -40.3% | [5] -17.6% | [6] -10.4%

Nc1c(S(=O)(=O)O)cc(S(=O)(=O)O)c2ccc(N=Nc3ccccc3)c(O)c12
inactive: [1] 7.15% | [2] 0.9% | [3] -10.8% | [4] -3.05% | [5] -8.7% | [6] -15.7%

NC(=O)N/N=C/c1ccc(Cl)cc1Cl
inactive: [1] -3.7% | [2] -5.55% | [3] -8.25% | [4] -1.65% | [5] 4.8% | [6] -13.6%

COC1=CC(=O)OC(c2ccccc2)(c2ccccc2)C1
inactive: [1] -3.6% | [2] -15.1% | [3] 8.8% | [4] 13% | [5] 13.6% | [6] -3.65%

COC(=O)C1(C)CCCC2(C)C3CC(O)C(C(C)C)=CC3(O)CCC12 (stereo unspecified)
inactive: [1] 10.2% | [2] -4.65% | [3] 15.9% | [4] -12.6% | [5] -1% | [6] 15.3%

OCCCN1CCCCC1
inactive: [1] -2.7% | [2] -13.6% | [3] 1.05% | [4] 15.8% | [5] -1% | [6] 3.95%

Cc1ccc(C(=O)N(Cc2ccccc2)Cc2ccccc2)cc1N=NN(C)C
inactive: [1] -44.8% | [2] -39.5% | [3] -55.6% | [4] -8.2% | [5] -31.4% | [6] -22.2%
